# Results as given in PubChem BioAssay AID2284371 (EPA ToxCast).
# Records with an inconclusive call do not appear. The source made the active and inactive calls. How the source made its calls: active means hit-call score of the fitted dose curve at least 0.9, where 1 is the maximum; inconclusive means response in the unintended direction; inactive means score below 0.9.
# Assay: ATG_M_61_EcoTox2: Attagene TRANS-FACTORIAL EcoTox-2 HepG2 Assay for M61 Transcription Factor (Internal Marker)
# Description: ATG_EcoTox2 is a cell-based, multiplexed assay created by modifying the existing Attagene TRANS-FACTORIAL system to include a panel of nuclear receptors from some or all the following species: human (Homo sapiens), african clawed frog (Xenopus laevis), rainbow trout (Oncorhynchus mykiss), japanese medaka (Oryzias latipes), and zebrafish (Danio rerio). The ECOTOX2-FACTORIAL format uses HepG2, a human liver cell line, with measurements taken at 24 hours after chemical dosing in a 24-well plate. ATG_M_61_EcoTox2 is one of 29 assay components calculated in the ATG_EcoTox2 assay. It is designed to make measurements of mRNA induction, a form of inducible reporter, as detected with fluorescence intensity signals by Reverse transcription polymerase chain reaction (RT-PCR) and Capillary electrophoresis technology.The assay endpoint ATG_M_61_EcoTox2 was analyzed in the positive analysis fitting direction relative to DMSO as the negative control and baseline of activity. Using a type of inducible reporter, measures of mRNA for gain-of-signal activity can be used to understand the background control at the transcription factor-level as they relate to the gene. Furthermore, this assay endpoint can be referred to as a secondary readout, because this assay has produced multiple assay endpoints where this one serves a background control function. To generalize the intended target to other relatable targets, this assay endpoint is annotated to the background measurement intended target family, where the subfamily is internal marker.
# Human liver HepG2 cells are transiently transfected with multiple reporter transcription units (MRTUs) in 6-well plates using FuGene 6 reagent (Roche; 3 ml FuGene/1 mg DNA). The MRTU constructs are regulated by a cis-regulating element (promoter). Each RTU expresses a GAL4-UAS that regulates the transcription of a nearby target reporter gene sequence. A major difference between the CIS and TRANS system is that in CIS activities of endogenous TFs are measured, whereas the TRANS assay evaluates changes in activities of exogenous, chimeric NR-Gal4 proteins. […] At the end of 24 hour incubation, total RNA was isolated using TriZol reagent (Invitrogen). The isolated RNA is then reverse-transcribed using oligo(dT) primer and Mo-MLV reverse transcriptase (Invitrogen) with DNAse I (Ambion) treatment for 30 min. The one-tenth of the produced cDNA was amplified by PCR using Taq DNA polymerase (Invitrogen) and two reporter sequence-specific primers. The PCR products were fluorescently labeled by primer extension with 6-arboxyfluorescein (6-FAM) 5'-labeled reporter sequence-specific primer (2 min at 95 C, 20 s at 68 C and 10 min at 72 C) and these products were digested with 5U of HpaI (New England Biolabs) for 2h at 37 C. The fragments were purified using Qiaquick PCR columns (Qiagen), analyzed on an ABI 3130xL genetic analyzer (Applied Biosystems) with peak positions identified by using a set of X-rhodamine (ROX)-labeled MapMarker1000 molecular weight standards (BioVentures). The raw capillary electrophoresis data was processed using Attagraph software (Attagene).
row,SMILES,outcome
1,CC(C)(Oc1ccc(C2CC2(Cl)Cl)cc1)C(=O)O (stereo unspecified),inactive
2,CC(c1cc2ccccc2s1)N(O)C(N)=O (stereo unspecified),inactive
3,CC(C)(Oc1ccc(Cl)cc1)C(=O)O,inactive
4,CC(C)(Oc1ccc(CCNC(=O)c2ccc(Cl)cc2)cc1)C(=O)O,inactive
5,Cc1nc(-c2ccc(C(F)(F)F)cc2)sc1C(=O)NCc1ccc(OC(C)(C)C(=O)O)cc1,inactive
6,Cc1cccc(Nc2cc(Cl)nc(SCC(=O)O)n2)c1C,inactive
7,C[C@]12C=CC(=O)C=C1CC[C@@H]1[C@@H]2C(=O)C[C@@]2(C)[C@H]1CC[C@]2(O)C(=O)CO,inactive
8,CN(CCOc1ccc(CC2SC(=O)NC2=O)cc1)c1ccccn1 (stereo unspecified),inactive
9,C=C(c1ccc(C(=O)O)cc1)c1cc2c(cc1C)C(C)(C)CCC2(C)C,inactive
10,CC(C)OC(=O)C(C)(C)Oc1ccc(C(=O)c2ccc(Cl)cc2)cc1,inactive
11,Cc1c(C)c2c(c(C)c1O)CCC(C)(COc1ccc(CC3SC(=O)NC3=O)cc1)O2 (stereo unspecified),inactive
